Shown are actives, neighbours in structure and some others; about 4% of the full set was active somewhere.
tim23-1 inh: growth inhibitors of tim23-1 mutant yeast; S. cerevisiae tim23-1 growth, BacTiter-Glo luminescence, 24 h; inhibition, % at 20 µM; 1.3% of 330,000 active; AID 463212;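 active means growth inhibition of the mutant yeast at or above 50%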;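 further: temperature-sensitive mutant grown at 25 °C; plate controls were DMSO-treated mutant yeast for no effect and medium wells lacking yeast for full effect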
NALP1 inh: NALP1 inhibition | S. cerevisiae NALP1/ASC/caspase-1 growth, X-gal OD620, 72 h | inhibition, % at 10 µM | 0.61% of 280,000 active | AID 2071; in the data active means inhibition mostly above about 24%, no sharp cut-off; inactive means mostly below about 32%
NLRP3 yeast inh: inhibitors of NALP3 inflammasome in yeast | Yeast reconstituted NLRP3/ASC/caspase-1, beta-gal luminescence, 24 h | inhibition, % at 10 µM | 0.39% of 330,000 active | AID 2825;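 active means inhibition of 50% or more; inactive means inhibition below 50%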;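 further: plate controls were induced DMSO wells for no effect and uninduced yeast grown without galactose for full effect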
TIM10 inh: growth inhibitors of TIM10 yeast strain | S. cerevisiae TIM10 strain growth, BacTiter-Glo luminescence, 24 h | inhibition, % at 10 µM | 1.4% of 330,000 active;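 active means inhibition of 40% or more at the single tested concentration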;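 further: wild-type TIM10 isogenic control strain grown at permissive 25 °C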
tim10-1 inh: inhibits growth of tim10-1 mutant yeast. S. cerevisiae tim10-1 ts strain growth, BacTiter-Glo, 24 h. inhibition, % at 20 µM. 2.2% of 330,000 active. AID 463190;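 active means inhibition of at least 40%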;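 further: mutant grown at 25 °C; 0% = DMSO wells with yeast and 100% = wells holding no yeast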
tim10-1 confirm: confirmation of tim10-1 mutant yeast growth inhibitors. 56% of 7,400 active. S. cerevisiae tim10-1 ts strain growth, BacTiter-Glo, 24 h. shares compounds with tim10-1 inh. AID 463213. inhibition, % at 20 µM;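 active means inhibition of yeast growth at or above a set limit in either of two repeat tests at 20 µM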;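 further: tim10-1 mutant grown at permissive 25 °C to find synthetic lethal compounds; 0% = DMSO yeast wells and 100% = medium wells without yeast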
An asterisk follows results filed as active; / = no result given; ! = repeats disagree.

SMILES | tim23-1 inh | NALP1 inh | NLRP3 yeast inh | TIM10 inh | tim10-1 inh | tim10-1 confirm
Cc1cc(=O)oc2cc(OCc3ccc(C(=O)N4CCN(c5ccccc5)CC4)cc3)ccc12 | 18.2 | 43.3 | 22.8 | 7.4 | 43.2* | 13.4
CCN(CC)C(=O)CSc1nnc(-c2cc(-c3ccc(Cl)cc3)nc3ccccc23)o1 | 17.9 | 12.2 | 13.5 | 0.2 | 4.5 | /
O=C(Oc1ccc(Br)cc1C(=S)N1CCCCC1)c1cc([N+](=O)[O-])cc([N+](=O)[O-])c1 | 46.3 | 26.1 | 12.6 | 36.2 | 51.1* | 31.1
Fc1ccc(CN2CCN(c3ncnc4scc(-c5ccccc5)c34)CC2)cc1 | 47.2 | 27.3 | 20.2 | 25.6 | 36.2 | /
CCOC(=O)c1c(-c2ccc(C)o2)csc1NC(=S)NC(=O)N(C)C | 41.1 | 4.7 | -6.3 | 37.3 | 55.4* | 45.5*
CC(C)NC(=O)c1cc(-c2ccco2)nn1-c1ccc(Cl)cc1 | 37.1 | -3.1 | 3.8 | -0.6 | 43.7* | 22.5
COc1cc2c(cc1OC)CN(c1ccc([N+](=O)[O-])cc1Cl)CC2 | 36.9 | 12.5 | 20.0 | 30.5 | 40.6* | 50.0*
COc1ccc(Cn2c(CCC(=O)NCCC(C)C)nc3ncccc3c2=O)cc1 | 14.7 | 4.2 | 1.3 | -4.7 | 22.7 | /
Cn1c(SCC(=O)NCCc2ccccc2)ncc(C(=O)Nc2ccccc2)c1=O | 12.9 | / | 23.2 | 8.8 | 3.5 | /
Cc1c(Cl)cccc1NC(=O)CNC(=O)C1CCN(C(=O)Nc2ccccc2)CC1 | -3.5 | / | 19.3 | 7.4 | 3.2 | /
Cc1ccc(C(=O)N2CCc3ccccc3C2)cc1S(=O)(=O)N1CCOCC1 | 30.7 | 19.0 | 27.4 | 11.8 | 27.8 | /
C=CCc1c(C)nc(SC)nc1Nc1ccccc1 | 35.0 | 1.6 | 21.3 | 19.5 | 44.2* | 26.5
O=C(c1cccc2nc3ccccc3nc12)N1CCOCC1 | -3.1 | 10.3 | 17.7 | 0.0 | -7.6 | /
CN(C1CCCCC1)S(=O)(=O)c1ccc(NC(=O)c2ccc(Br)o2)cc1 | 42.7 | 29.2 | 19.9 | 29.6 | 51.8* | 42.4*
Oc1ccccc1N=N/C(=N/Nc1ccccc1O)c1ccccc1 | -1.4 | / | 17.6 | 7.6 | -2.4 | /
CCCc1[nH][nH]c(=O)c1C(c1ccc(Cl)cc1)C(C#N)C#N (centres undefined) | 41.9 | -4.8 | 30.8 | 36.5 | 45.9* | 24.0
CSc1ccc(-c2nc3cnccn3c2Nc2ccc3c(c2)OCO3)cc1 | 33.6 | 2.4 | 22.2 | 26.9 | 45.7* | 42.8*
Cc1cnc(=O)[nH]c1SCc1ccc([N+](=O)[O-])cc1 | -3.3 | 28.3 | 5.5 | -0.7 | -17.8 | /
COc1ccccc1N(C)S(=O)(=O)c1ccc(C(=O)Nc2ccc(N3CCOCC3)cc2)cc1 | 34.8 | -11.7 | 3.0 | 34.8 | 47.4* | 32.9*
COc1ccc(CNC(=O)CSCc2cnn(-c3ccccc3)c2-n2cccc2)cc1 | 13.8 | 10.1 | -8.5 | -2.7 | 43.8* | 16.1
O=c1c2ccccc2oc2cc(-c3ccc4cc[nH]c4c3)ccc12 | 7.4 | / | -6.6 | 6.3 | 2.9 | /
C=CCNc1nc(N2CCCCC2)c(C#N)c2c1CN(Cc1ccccc1)CC2 | 20.2 | 3.5 | 0.6 | 17.4 | 16.4 | /
CCCCS/C(=C(/C#N)C(N)=O)c1cc2c([nH]1)CCCC2 | 44.3 | -22.6 | 20.1 | 29.7 | 44.9* | 37.8*
Nc1nc(Nc2ccccc2)nc2ccccc12 | 12.9 | 19.6 | 25.2 | 28.0 | 41.7* | 38.3*
NC(=O)c1c[nH]c2ccccc12 | -3.2 | 11.3 | -10.4 | -8.1 | -1.9 | /
SMILES | tim23-1 inh | NALP1 inh | NLRP3 yeast inh | TIM10 inh | tim10-1 inh | tim10-1 confirm
COc1ccc(-c2cc(C3CCN(C(=O)OC(C)(C)C)CC3)[nH]n2)cc1 | 39.5 | 9.7 | 4.8 | 34.4 | 44.5* | 38.9*
CCOC(=O)N1CCN(c2c(F)cc3[nH]c(=S)[nH]c3c2Br)CC1 | 34.8 | 25.1 | 23.7 | 23.0 | 57.3* | 28.6
Cc1ccc(C(=O)OCC(=O)NCCc2ccc(F)cc2)cc1S(=O)(=O)N1CCOCC1 | 19.8 | / | 1.0 | 5.9 | 5.9 | /
COc1ccc(/C=N/NC(=O)CC(=O)N/N=C/c2ccc(OC)cc2)cc1 | -2.7 | -4.7 | 3.3 | 2.3 | 15.8 | /
CN1CCN(C2=Cc3ccccc3Sc3cc(F)c(F)cc32)CC1 | -6.2 | 12.7 | 16.4 | 17.1 | 38.1 | /
COc1cccc(N2C(=O)C3C(C2=O)C2C=CC3C23CC3)c1 (centres undefined) | -4.8 | 43.9 | 11.3 | -4.8 | -13.1 | /
CCn1c(=N)n(CC(=O)c2ccc(Cl)c(Cl)c2)c2ccccc21 | 25.3 | 23.0 | 27.4 | 7.5 | 42.0* | 10.0
O=C1c2cccc(Cl)c2C(=O)c2c1cccc2N1CCCC1 | 41.7 | / | 26.8 | 38.1 | 53.3* | 38.3*
Cc1[nH]c2ccc(F)cc2c1CCN(Cc1ccncc1)C(=S)Nc1ccc(F)cc1 | 30.1 | -3.0 | 9.6 | -3.5 | 41.9* | 7.2
CC1CCCC(N2CCN(C(=O)c3ccc([N+](=O)[O-])cc3)CC2)C1 (centres undefined) | -5.4 | -10.2 | 21.0 | 3.6 | -6.4 | /
Cc1ccccc1CN1CCN(CC2CC2)CC1CCO (centres undefined) | -3.2 | -48.6 | 9.9 | -14.8 | -13.8 | /
CCn1c2ccccc2c2nc3ccccc3nc21 | 42.8 | 6.8 | -26.2 | 7.3 | 43.3* | 35.3*
O=C1CCCCC1Sc1nnc(Cc2cccs2)n1CCc1ccccc1 (centres undefined) | 14.3 | 19.6 | 10.5 | 16.6 | 45.0* | 23.6
